16 molecules from PubChem BioAssay (NCATS) can be followed below.

SMILES strings stand for the structures. Several values for one entry are separate records, joined by “and”; a condition that tells them apart may be missing. Identical values can stand only once. Values without a mark were called inactive. Inconclusive results are not listed. Activity calls are given as the source filed them. Unless noted, calls follow the shape of the dose curve; as a rule, active = well fitted curve in the direction sought with a large enough effect; inconclusive = small, poorly fitted or top-dose-only effect, or another doubt; inactive = no such curve, though single readings can be large; an effect the other way counts as inactive or inconclusive.

The nature of assay [1]: AP1 Signaling Pathway (AID 357; active = well fitted curve in either direction with a large enough effect, not every such curve was filed as active;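 also: ME-180 reporter cells stimulated with EGF at its EC50 level; % is scaled to controls: 0 for no effect and ±100 for the full control effect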). In outline: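 Read-out was the 460nm/530nm emission ratio (excitation 405nm) after CCF4 loading for 2.5 hours at room temperature. Cells carried an AP-1-driven beta-lactamase reporter, were stimulated with EC50 EGF plus compound for 5 hours, and AC50 values came from titrations.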
Assay [2] has as its target Cytochrome P450 1A2 (Homo sapiens) (UniProt P05177). The assay can be described thus: p450-cyp1a2 (AID 410; calls by dose curve; also: potency is read from the fitted curve at half-maximal effect;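 as to activity change, negative = inhibition: -100% = full effect of reference inhibitor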). In outline:
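O-Demethylation of luciferin 6' methyl ether by human CYP1A2 is monitored as luciferase luminescence. Substrate sits at Km (100uM); enzyme is 20nM. Values are scaled to 57 uM furafylline as maximal inhibition.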

Assay [3] can be described thus: NFAT Signaling Pathway (AID 444; active = well fitted curve in either direction with a large enough effect, not every such curve was filed as active;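 also: carbachol stimulus at about its EC50 of 1 µM final; % is scaled to controls: 0 for no effect and ±100 for the full control effect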). Conditions: Jurkat NFAT-bla M1, carbachol, beta-lactamase ratio, 5 h; at 17.2 µM (top of the series) unless noted. Summed up: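 Jurkat cells carrying an NFAT-driven β-lactamase reporter and co-transfected muscarinic M1 receptor were treated with compound plus carbachol (1 uM final, an EC50 level) for 5 h at 37 °C. CCF4 loading followed for 1 h at RT; 460/530 nm ratio gave %activity.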

Assay [4] in a line: Stat Signaling Pathway (AID 446; active = well fitted curve in either direction with a large enough effect, not every such curve was filed as active;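 also: ME-180 cervical cancer cells given 40 pM IL-6 alongside compound; SIE-controlled beta-lactamase reporter measured as 460/530 nm FRET emission ratio; % is scaled to controls: 0 for no effect and ±100 for the full control effect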). In outline:
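FRET read-out (405 nm excitation, 460/530 nm emission) of a beta-lactamase reporter under a STAT-inducible element in ME-180 cervical carcinoma cells. Cells with compound receive 40 pM IL-6 for 5 h. Values are normalised to AC90 stimulation and AC90 JAK-inhibitor controls.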

Assay [5] concerns the target Glucocorticoid receptor (Homo sapiens) (UniProt P04150). The experiment in a line: GR-GFP Redistribution (AID 450;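 active = compounds whose dose series gives a full or clear partial fitted curve of increased nuclear translocation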; also: potency is read from the fitted curve at half-maximal effect). Conditions: U2OS GR-GFP nuclear translocation, laser cytometry, 2 h.
Assay [6] has as its target Mitogen-activated protein kinase 10 (Mus musculus) (UniProt Q61831). The experiment in a line: JNK3 AlphaScreen Assay (AID 530; active = well fitted curve in either direction with a large enough effect, not every such curve was filed as active;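 also: kinase came from lysate of stimulated human HepG2 cells; signal reports phosphorylation of biotinylated GST-cJun 1-79 at Ser73 with 10 µM ATP; % is scaled to controls: 0 for no effect and ±100 for the full control effect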). In outline: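 Phosphorylation of biotinylated GST-cJun(1-79) at Ser73 is measured by AlphaScreen proximity luminescence. Enzyme is JNK3 in HepG2 lysates activated with interleukin-1beta and tumor necrosis factor alpha; ATP is 10 uM final.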
A general note: In Alpha technology, singlet oxygen from a donor bead excites a nearby acceptor bead.

Assay [7] is described as follows: Cell Viability - BJ (AID 421; calls by dose curve;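 also: potency is read from the fitted curve at half-maximal effect; cells exposed to compound for 40 hours at 37 °C before readout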). The settings on record: BJ fibroblast viability, qHTS. Summed up:
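Cytotoxicity as drop in intracellular ATP (CellTiter-Glo, 20 min RT) after 40 hr compound exposure of BJ fibroblasts at 37 °C. Titrations scaled between DMSO and 100 uM tamoxifen, Hill-fitted for AC50.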

The nature of assay [8]: Cell Viability - Hek293 (AID 427;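 active = compounds whose dose-response curve shows a full or clear partial loss of cell viability, called from curve shape rather than a numeric limit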;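 also: potency is read from the fitted curve at half-maximal effect; cells exposed to compound for 40 hours at 37 °C before reading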). The settings on record: qHTS. Summed up: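 Luminescent ATP content (CellTiter-Glo, 20 min at room temperature) was measured after a 40 hr, 37 °C compound exposure of HEK293 cells. AC50 values came from Hill-equation fits of qHTS concentration-response data normalized to DMSO and 100 uM tamoxifen.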
In general terms: qHTS replaces the single test concentration by a dilution series.

Assay [9] is described as follows: Cell Viability - HepG2 (AID 433; calls by dose curve;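 also: potency is read from the fitted curve at half-maximal effect; potency for ATP loss meaning cytotoxicity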). Conditions: qHTS. In outline:
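ATP luminescence (CellTiter-Glo) after 40 h compound exposure, 37 °C, HepG2, 1500 cells/well, complete medium. Normalized: DMSO = basal, 100 uM tamoxifen = 100% inhibition. AC50 via standard Hill equation.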

A short description of assay [10]: Cell Viability - MRC5 (AID 434; calls by dose curve;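 also: potency is read from the fitted curve at half-maximal effect; potency reflects cytotoxicity seen as loss of intracellular ATP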). The settings on record: MRC5 lung fibroblast viability, qHTS. In outline:
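Decrease in intracellular ATP, quantified by luciferase light output, reflects compound toxicity toward MRC5 cells exposed for 40 hr in complete culture medium. Concentration-response curves, scaled between DMSO and 100 uM tamoxifen, gave AC50 values.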

Assay [11] in a line: Cell Viability - SK-N-SH (AID 435; calls by dose curve; also: potency is read from the fitted curve at half-maximal effect). Conditions: SK-N-SH neuroblastoma cell viability qHTS. Summed up:
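CellTiter-Glo ATP luminescence, 20 min RT read; cells pre-plated 5 hr, compound 40 hr at 37 °C, 1500 cells/well, complete medium. Normalized DMSO = 0, 100 uM tamoxifen = 100% inhibition; Hill-fit AC50.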

Assay [12] can be described thus: Cell Viability - N2a (AID 540). Also: nearly all actives have a fitted effect of over 45% in size. Also: potency is read from the fitted curve at half-maximal effect.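 As to activity change, negative = cytotoxicity: plate controls were DMSO alone for no effect and tamoxifen control for full effect.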 In outline:
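Cytotoxicity was scored as loss of cellular ATP in N2a cells, a mouse neuroblastoma line. Compounds are applied in a qHTS concentration series for 40 hr at 37 °C.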

Assay [13] in a line: Cell Viability - NIH 3T3 (AID 541).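 Also: plate controls were DMSO alone for no effect and tamoxifen positive control for full effect; nearly all actives have a fitted effect of over 25% in size.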 Conditions: NIH 3T3 cell viability, qHTS; activity change, negative = cytotoxicity: at 92.2 µM (top of the series). In outline:
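Cells seeded at 1000/well, rested 5 hr at 37 °C, then dosed and incubated 40 hr at 37 °C. CellTiter-Glo added, 20 min room temperature, luminescence read. AC50 by Hill fit.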

The nature of assay [14]: Cell Viability - HUV-EC-C (AID 542). Also: % is scaled to controls: 0 for no effect and ±100 for the full control effect; nearly all actives have a fitted effect of over 35% in size. In outline: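 Cells were seeded at 1000 per well and incubated 5 hr at 37 °C before compound addition. After 40 hr at 37 °C, CellTiter-Glo reagent was added for 20 min and luminescence read. AC50 values came from Hill-equation modelling.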
Assay [15] is described as follows: Cell Viability - H-4-II-E (AID 543). Also: nearly all actives have a fitted effect of over 35% in size. Also: potency is read from the fitted curve at half-maximal effect. Summed up: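 Cells seeded at 1500 per well and rested 5 hr; compounds added; 40 hr incubation at 37 °C; CellTiter-Glo added, 20 min at room temperature; luminescence read. Hill-equation fits gave AC50.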
A short description of assay [16]: Cell Viability - SH-SY5Y (AID 544). Also: nearly all actives have a fitted effect of over 55% in size. Also: potency is read from the fitted curve at half-maximal effect.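 As to viability change, negative = cytotoxic: 0% = DMSO alone and -100% = 100 µM tamoxifen.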 Conditions: SH-SY5Y neuroblastoma cell viability; viability change, negative = cytotoxic: at 92.2 µM (top of the series). In outline:
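Cells were plated at 1500 per well and allowed 5 hr at 37 °C. Compounds were added across a concentration range and incubated 40 hr at 37 °C. CellTiter-Glo was added for 20 min at room temperature before luminescence reading.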

Assay [17] can be described thus: Cell Viability - Renal Proximal Tubule (AID 545).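 Also: 0% = DMSO only and -100% = 100 µM tamoxifen; nearly all actives have a fitted effect of over 40% in size.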 In outline:
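Rat kidney proximal tubule cells, freshly isolated; 1000 cells/well, 5 hr settle, compound 40 hr 37 °C. CellTiter-Glo 20 min RT, luminescence read. AC50 by standard Hill fit.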

Assay [18] is described as follows: Cell Viability - Jurkat (AID 426;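 active = dose-dependent loss of cell ATP signal giving a full or clear fitted curve, ranked by lower potency value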;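 also: potency is read from the fitted curve at half-maximal effect; cells exposed to compound for 40 hours at 37 °C before ATP read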). The settings on record: qHTS. In outline: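 Cells of the human T-cell leukemia line Jurkat (E6-1) are seeded at 5000 per well, treated with compound across a concentration range for 40 hours at 37 °C, then lysed with CellTiter-Glo; luminescence reports ATP.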

Cytochrome P450 1A2 (Homo sapiens), sequence (P05177 whole entry, looked up): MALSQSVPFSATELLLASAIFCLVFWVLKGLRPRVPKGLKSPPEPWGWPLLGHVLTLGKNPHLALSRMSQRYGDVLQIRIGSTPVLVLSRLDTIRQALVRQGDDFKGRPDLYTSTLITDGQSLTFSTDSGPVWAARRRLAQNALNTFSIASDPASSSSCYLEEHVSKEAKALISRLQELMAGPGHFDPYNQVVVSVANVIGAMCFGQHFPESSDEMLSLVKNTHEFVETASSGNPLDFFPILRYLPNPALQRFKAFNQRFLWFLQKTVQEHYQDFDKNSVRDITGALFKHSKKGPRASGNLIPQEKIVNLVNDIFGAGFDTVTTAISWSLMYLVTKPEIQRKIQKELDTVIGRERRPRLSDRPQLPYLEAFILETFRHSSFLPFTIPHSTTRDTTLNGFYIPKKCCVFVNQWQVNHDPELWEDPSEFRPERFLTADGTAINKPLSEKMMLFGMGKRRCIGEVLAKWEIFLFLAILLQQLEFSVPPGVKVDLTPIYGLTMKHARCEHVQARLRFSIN
Glucocorticoid receptor (Homo sapiens), sequence (P04150 whole entry, looked up): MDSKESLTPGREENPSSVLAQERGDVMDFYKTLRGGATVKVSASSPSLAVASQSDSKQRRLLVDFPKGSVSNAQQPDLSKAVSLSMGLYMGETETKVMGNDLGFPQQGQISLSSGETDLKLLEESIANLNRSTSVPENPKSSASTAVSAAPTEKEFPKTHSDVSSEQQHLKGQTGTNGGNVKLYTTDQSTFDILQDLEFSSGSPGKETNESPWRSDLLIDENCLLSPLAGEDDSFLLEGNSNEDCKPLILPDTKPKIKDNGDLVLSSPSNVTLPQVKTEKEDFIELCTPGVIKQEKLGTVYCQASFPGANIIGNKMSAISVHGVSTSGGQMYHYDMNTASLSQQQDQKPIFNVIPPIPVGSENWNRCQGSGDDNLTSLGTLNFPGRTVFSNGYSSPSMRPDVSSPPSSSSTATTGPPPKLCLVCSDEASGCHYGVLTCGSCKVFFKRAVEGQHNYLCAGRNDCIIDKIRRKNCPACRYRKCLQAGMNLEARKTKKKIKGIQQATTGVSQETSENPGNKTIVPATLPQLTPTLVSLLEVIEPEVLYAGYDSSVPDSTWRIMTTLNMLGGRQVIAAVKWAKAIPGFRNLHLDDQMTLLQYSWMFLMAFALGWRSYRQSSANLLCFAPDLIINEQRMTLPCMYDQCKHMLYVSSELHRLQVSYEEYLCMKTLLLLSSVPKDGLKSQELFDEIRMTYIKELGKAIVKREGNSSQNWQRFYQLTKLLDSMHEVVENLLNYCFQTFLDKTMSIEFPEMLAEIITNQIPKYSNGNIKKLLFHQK

With `CCCc1ncc(C[n+]2ccccc2C)c(N)n1`, the molecule was classed as inactive in assay [1] and in [4]. In addition, the Potency result in [2] and in assay [6] was “inactive” throughout. In addition, in assay [3], the activity change, negative = inhibition is -11.4%. The Potency in assay [5] was more than 20.6 µM.
Regarding `c1ccc(CC2=NCCN2)cc1`, the molecule was classed as inactive in assay [1]. Further, the activity change, negative = inhibition in assay [3] was -12.4%. Moreover, in assay [6], the Potency result is “inactive”.
Consider `O=C(O)c1ccc(S(=O)(=O)N(Cl)Cl)cc1`, for which the Potency in assay [7], in assay [8], in assay [9], in assay [10] and in assay [11] was more than 92 µM in each case. Also, the Potency entry in [6], in [12] and in [15] was “inactive” throughout. Also, the activity change, negative = cytotoxicity in [13] is -11.9%. The outcome in [14] and in assay [17] was inactive. Also, the viability change, negative = cytotoxic in [16] is -7.18%.
For the molecule `CCN(CC)CCNC(=O)COc1ccc(OC)cc1`, in [1], the outcome was inactive. Besides, the activity change, negative = inhibition in assay [3] is -21.8%. Further, the Potency in [5] is more than 20.6 µM. The Potency entry in assay [6] was “inactive”.
On to `NCCNc1cccc2ccccc12`, for which the Potency in assay [7], in [9], in assay [10] and in assay [11] was more than 92 µM throughout. In addition, the Potency entry in assay [6] and in assay [12] was “inactive” in each case. Moreover, the activity change, negative = cytotoxicity in assay [13] is -24.9%. The molecule was classed as inactive in [14] and in assay [17].
As for `NC(=O)c1ccccc1O`, the Potency in assay [7], in [18], in [8], in assay [9], in [10] and in assay [11] was more than 92 µM throughout. For the same molecule, the Potency entry in [6], in assay [12] and in assay [15] was “inactive” each time. For the same molecule, the activity change, negative = cytotoxicity in [13] is 6.43%. The molecule was called inactive in [14] and in assay [17]. Also, the viability change, negative = cytotoxic in assay [16] was 4.84%.
Regarding `CCCCC(CC)COC(=O)c1ccc(N(C)C)cc1` (stereo unspecified), the Potency in assay [7], in [18], in assay [8], in [9], in [10] and in [11] was more than 92 µM throughout. The Potency result in [12] and in assay [15] was “inactive” each time. Moreover, the activity change, negative = cytotoxicity in assay [13] was -7.45%. Moreover, the call in assay [14] and in assay [17] was inactive. Further, the viability change, negative = cytotoxic in assay [16] is 0.409%.
Consider `CC[C@H](c1ccc(O)cc1)[C@@H](CC)c1ccc(O)cc1`, for which the Potency in assay [2] is 12.6 µM (active); in assay [5], more than 20.6 µM. The Potency entry in [6] was “inactive”.
For `CCCCCCCCNC(C)C(O)c1ccc(SC(C)C)cc1` (stereo unspecified), the call in assay [1] was inactive. In addition, the Potency in assay [5] is more than 20.6 µM.
`O=C(O)CCNC(=O)c1ccccc1`: in assay [1], the outcome was inactive. Further, the activity change, negative = inhibition in [3] is 3.54%. The Potency in [5] was more than 20.6 µM.
Turning to `CN1CCC(OC(c2ccccc2)c2ccccc2)CC1`, the call in assay [1] and in [4] was inactive. Further, the Potency result in assay [6] was “inactive”.
As to `Oc1c(Cl)cc(Cl)c(Cl)c1Cc1c(O)c(Cl)cc(Cl)c1Cl`, the Potency in assay [7] is 0.536 µM; in assay [9], 10.7 µM (active); in assay [12], 0.794 µM (active); in assay [15] it was 31.6 µM (active); in assay [16] it was 15.8 µM (active). In addition, the Potency result in assay [6] is “inactive”. In assay [13], the activity change, negative = cytotoxicity is -102% (active).
On to `COc1ccc(C(=O)c2ccccc2O)c(O)c1`, for which the molecule was classed as inactive in assay [1]. The activity change, negative = inhibition in assay [3] is -15.7%. The Potency in assay [5] was more than 20.6 µM. Moreover, in [6], the Potency result is “inactive”.
`CCCCc1cc2ccccc2c(OCCN(C)C)n1`: the Potency in assay [2] is 0.0794 µM (active); in assay [5], more than 20.6 µM. For the same molecule, the Potency entry in assay [6] is “inactive”.
For `OC[C@H]1O[C@@H]2O[C@H]3[C@H](O)[C@@H](O)[C@@H](O[C@H]4[C@H](O)[C@@H](O)[C@@H](O[C@H]5[C@H](O)[C@@H](O)[C@@H](O[C@H]6[C@H](O)[C@@H](O)[C@@H](O[C@H]7[C@H](O)[C@@H](O)[C@@H](O[C@H]8[C@H](O)[C@@H](O)[C@@H](O[C@H]1[C@H](O)[C@H]2O)O[C@@H]8CO)O[C@@H]7CO)O[C@@H]6CO)O[C@@H]5CO)O[C@@H]4CO)O[C@@H]3CO`, the Potency in assay [7], in [18], in assay [8], in assay [9], in assay [10] and in [11] was more than 92 µM in each case. Further, the Potency entry in assay [6], in assay [12] and in [15] was “inactive” throughout. The activity change, negative = cytotoxicity in assay [13] is 5.27%. In addition, the molecule was called inactive in assay [14] and in assay [17]. The viability change, negative = cytotoxic in assay [16] was -6.32%.
Turning to `O=C(O)CCC(=O)Nc1ccc(S(=O)(=O)Nc2nccs2)cc1`, the result in [1] was inactive. For the same molecule, the activity change, negative = inhibition in assay [3] is 4.24% and -25.1%. Further, the Potency in assay [5] was more than 20.6 µM. Further, the Potency entry in assay [6] was “inactive”.
